# Mito fusion act – qHTS Assay for Small Molecule Inhibitors of Mitochondrial Division or Activators of Mitochondrial Fusion; S. cerevisiae fusion-defective mutant growth rescue, CellTiterGlo 48 h; Potency, µM (doses to about 46.1 µM), usual class: activators; actives 0.23% (n = 320,000); AID 485298, 2010; further: nearly all actives have a fitted effect of over 45% in size
#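 Yeast fusion mutant, YPEG (non-fermentable carbon), compound, 48 h at 37C non-permissive; CellTiterGlo added, 10 min RT, luminescence read. Rescued growth = division inhibition.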
# Nrf2 block – Nrf2 qHTS screen for inhibitors; A549 ARE-Fluc reporter, luciferase luminescence, 18-24 h; Potency, µM (series often up to 46 µM), usual class: inhibitors; actives 2.1% (n = 360,000); AID 504444, 2011; further: nearly all actives have a fitted effect of over 60% in size
#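 Two sequential reads on A549 ARE_Fluc cells exposed to compound for 18-24 h: a CellTiter-Fluor fluorescence read for viability, then a luciferase luminescence read for Nrf2/ARE activity.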
# Nrf2 ARE act – qHTS of Nrf2 Activators | AREc32 ARE-luciferase reporter (MCF7-derived line), luminescence, 24 h | Potency, µM (series often up to 46.1 µM), most hits filed as activators | actives 0.31% (n = 410,000); further: nearly all actives have a fitted effect of over 65% in size
#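 Luminescent ARE reporter assay in AREc32_Fluc cells: overnight plating at 37 deg C, 24 hr compound incubation, Steady-Glo added, 30 min RT before reading.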
# miR-21 reporter – qHTS Assay for Modulators of miRNAs and/orActivators of miR-21; HeLa miR-21 FLuc reporter, luciferase, 48 h; Potency, µM (series often up to 38.3 µM), usual class: activators; 340,000 tested, under 10 active; AID 2288, 2010;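 further: miR-21 action dims this reporter so a rising signal means less miR-21 action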
#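 HeLa cells endogenously expressing miR-21, stably carrying CMV-driven firefly luciferase with a downstream miR-21 binding site, 2000 cells/well. Titrations up to approximately 40 uM, 48 hours; luciferase luminescence read.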
# A549 tox – Nrf2 qHTS screen for inhibitors: counterscreen for cytotoxicity; actives 0.16% (n = 390,000); Potency, µM (highest dose often 46 µM), actives largely listed as inhibitors; A549 ARE-Fluc cells, CellTiter-Fluor viability, 18-24 h; AID 504648, 2011
#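 A549 ARE-Fluc cells in 5% FBS OPTI-MEM, 5000 cells/well, rested 2 h then exposed to compounds in concentration-response for 18-24 h at 37 °C. Viability by CellTiter-Fluor fluorescence (Ex 405/Em 525) after 30 min; luciferase luminescence (BugLite, 15 min, RT) read afterwards.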
# Glioma ERSR ind – qHTS for Inducers of the Endoplasmic Reticulum Stress Response (ERSR) in Human Glioma: qHTS | U87-MG GRP78 promoter luciferase reporter, 16 h | Potency, µM, usual class: activators | actives 0.02% (n = 420,000) | AID 602332, 2012; further: series mostly up to about 76 µM; nearly all actives have a fitted effect of over 35% in size
#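 Stably transfected U87-MG human glioma cells carrying a GRP78-based luminescent sensor were seeded at 1000 cells/well, pin-dosed with compounds and incubated 16 h. Luciferase reagent was then added, and end-point luminescence was read after 10 min at room temperature.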
# Numbers stand for hits; n = inactive; u = inconclusive; x = no result shown; ! = not active in a repeat; [ ] = remark or other dose. This is a sample that favours compounds with a hit; in the whole collection about 2.3% have one here. The call rests on the fitted dose curve; in most records, active means well fitted curve in the direction sought with a large enough effect; inconclusive means small, poorly fitted or top-dose-only effect, or another doubt; inactive means no such curve, though single readings can be large; an effect the other way counts as inactive or inconclusive.
SMILES,Mito fusion act,Nrf2 block,Nrf2 ARE act,miR-21 reporter,A549 tox,Glioma ERSR ind
CC(C)(C)c1n[nH]c2c1CCCC2,n,n,n,n,n,n
NC[C@@H]1O[C@H](c2ccccc2)Cc2c1ccc(O)c2O,16.4µM,x,x,x,x,n
CCNC(=O)NC(=O)C(C)OC(=O)c1ccc(-n2nc(SC)sc2=S)cc1 (stereo not drawn),n,n,n,n,n,n
COCCCNC(=O)C1CCN(C(=O)c2cc3sccc3n2Cc2ccc(Cl)cc2)CC1,x,u,n,n,n,n
CC(C)(C)c1ccc(C(=O)NC(=S)NNC(=O)c2cccs2)cc1,n,u,n,n,n,14µM
O=S(=O)(c1ccc(NC(=S)N2CCN(c3ccc(O)cc3)CC2)cc1)N1CCOCC1,n,11.6µM,n,n,n,n
Cc1ccccc1C(=O)NNC(=S)NC(=O)c1cccs1,n,15µM,n,n,u,n
CCc1ccccc1N(CC)C(=O)c1cc2c(s1)-c1ccccc1SC2,x,u,n,n,n,x
COCCNS(=O)(=O)c1ccc2c(c1)Cc1cc(S(=O)(=O)NCCOC)ccc1-2,n,n,n,n,n,n
CCOC(=O)c1cnn(C(=O)c2ccccc2)c1N,n,n,n,n,n,n
Cc1nn(-c2ccccc2)c(Cl)c1C(=O)OC(C)C(=O)NC(=O)NC1CCCCC1 (stereo not drawn),u,u,n,n,n,n
CCC(=O)Nc1cccc(C(=O)/C=C/c2ccc(F)cc2)c1,u,23µM,n,u,u,n
CN(CC(=O)Nc1cccc(S(=O)(=O)N2CCCC2)c1)CC(=O)Nc1ccc(Cl)c(C(F)(F)F)c1,n,26µM,n,x,u,n
CCS(=O)(=O)c1ncc(Cl)c(C(=O)N(Cc2ccccc2)c2ccc(OC)cc2)n1,x,23µM,u,u,u,n
CC(=O)c1ccc(NS(=O)(=O)c2ccc(C(C)(C)C)cc2)cc1,n,8.2µM,n,n,n,n
CCCOc1ccc(C(=O)NNC(=S)NC(=O)c2cccs2)cc1,n,7.3µM,n,n,n,u
CC(C)OC(=O)c1cn(-c2ccccc2)nc1-c1ccco1,n,n,3.2µM,n,n,n
CC(C)c1ccccc1-n1c(SCC(=O)c2ccc3c(c2)NC(=O)CO3)nc2ccccc2c1=O,n,2.91µM,n,n,n,n
CCc1cccc(NC(=O)C2CCC(CNS(=O)(=O)c3ccc4c(c3)CCCC(=O)N4)CC2)c1 (stereo not drawn),x,13µM,n,n,n,n
O=C(CC(=O)c1ccccn1)c1ccccc1,x,n,7.9µM,x,n,n
COc1ccc(NC(=O)c2cc(NC(=O)C3CCCCC3C(=O)O)ccc2N2CCOCC2)cc1 (stereo not drawn),n,n,n,n,n,n
CC(C)Nc1ncnc2ccc(Br)cc12,n,10.3µM,n,n,n,n
Cc1ccc(NC(=O)c2cccc3c(=O)c4c([nH]c23)CCCC4)c(C)c1,x,u,n,n,n,n
CCOc1ccc(-c2nnc(SCC(=O)Nc3cc(C)on3)o2)cc1,n,15µM,n,n,n,n
CCN(CC)S(=O)(=O)c1cccc(-c2nnc(SCCCC(=O)c3ccc(F)cc3)o2)c1,n,23µM,n,n,n,n
SMILES,Mito fusion act,Nrf2 block,Nrf2 ARE act,miR-21 reporter,A549 tox,Glioma ERSR ind
COc1ccccc1NS(=O)(=O)c1ccc(C(=O)N2CCCC(C)C2)cc1 (stereo not drawn),n,n,n,n,n,n
COc1ccc(OC)c(NC(=O)c2csc(Cl)c2OC)c1,10µM,n,u,n,n,n
C/C(=N\Nc1nc2ccccc2nc1C)c1ccccc1O,n,n,n,n,n,n
O=C(O)CCc1nc(-c2ccccc2)c(-c2ccccc2)o1,16.4µM!,x,x,n,x,n
CC(=O)Nc1cccc(C(=O)/C=C/c2ccc(C)cc2)c1,u,n,n,u,n,n
CCOc1c(Br)cc(C(N)=O)cc1OCc1ccccc1,11µM,u,u,n,n,n
CC(C)[C@H](CO)Nc1nc(Nc2ccc(C(=O)O)c(Cl)c2)c2ncn(C(C)C)c2n1,x,x,x,x,x,n
Cc1cccc(-n2c(SCC(=O)N3CC(=O)Nc4ccccc43)nc3ccccc3c2=O)c1C,n,23.1µM,n,n,n,n
Cc1cc(NCc2ccccn2)n2ncc(-c3ccc(Cl)cc3)c2n1,n,u,n,n,n,n
CN(C(=S)NC1CCCCC1)C1(c2ccccc2Cl)CCCCC1=O (stereo not drawn),20µM,u,n,n,n,n
Cc1ccccc1NC(C)C(=O)N/N=C/c1ccccc1OCc1cccc(Br)c1 (stereo not drawn),n,15µM,n,n,n,n
COc1ccccc1NC(=O)CSc1nnc2c3ccccc3n(C(C)C)c2n1,x,18µM,n,n,u,n
CN(C)c1ccc(/C=C/c2ccc3cc(N(C)C)ccc3n2)cc1,x,x,x,x,x,n
COc1ccccc1C(=O)NCC1CCN(c2ccc(S(=O)(=O)N3CCOCC3)cc2)CC1,n,23.1µM,n,n,u,n
N#Cc1c(-c2ccc(F)cc2)cc(-c2ccccc2)nc1SCC(=O)NCC(=O)O,n,n,n,n,n,n
Cc1cc(C)n(C(=O)CNC(=O)c2ccccc2F)n1,n,n,n,n,n,n
COc1ccc(Cc2nnc(C(=O)NCCCN3CCN(c4ccccc4F)CC3)o2)cc1OC,x,u,n,u,n,n
CCc1nnc(NC(=O)c2ccncc2)s1,n,n,n,n,n,n
CCCCn1c(-c2nonc2N)nc2ccccc21,n,14.6µM,n,n,n,n
O=[N+]([O-])c1c(NCCO)cc(N2CCC3(CC2)OCCO3)c2nonc12,n,n,n,n,9.2µM,n
CC(=O)NS(=O)(=O)c1ccc(NC(=O)c2cccc3ccccc23)cc1,x,n,n,x,n,n
CC1(c2ccccc2)NC(=O)N(CC(=O)Nc2ccc(C(N)=O)cc2)C1=O (stereo not drawn),n,n,n,n,n,n
O=C(Nc1ccc2c(c1)OCCO2)c1c[nH]c(=O)n(-c2ccc(F)c(Cl)c2)c1=O,n,n,n,n,n,n
O=C1COc2ccc(C(=O)CSc3ccccc3C(=O)O)cc2N1,n,n,n,n,n,n
O=C(NCC1CCCO1)c1cc(-c2ccco2)nc2ccccc12 (stereo not drawn),n,n,11µM,n,n,n

# From PubChem BioAssay
